These results are taken from PubChem BioAssay (Tox21).

Values joined by “and” are separate entries in the source; they are usually repeats but may differ in a detail not shown here. Identical values can stand only once. A number with no mark means an inactive call. Results filed as inconclusive are left out. Active and inactive are the calls of the source. Unless noted, the call rests on the fitted dose curve; in most records, active means well fitted curve in the direction sought with a large enough effect in the repeat runs; inconclusive means weak or mixed curves; inactive means no such curve, though single readings can be large; an effect the other way counts as inactive or inconclusive.

Test [1] can be described thus: qHTS assay to identify small molecule antagonists of the estrogen related receptor (ERR) signaling pathway from Tox21 library - cell viability counter screen (AID 1224834). Further: nearly all actives have a fitted effect of over 30% in size. The procedure, abridged: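 Seeded ERR cells were rested 6 h at 37 C/5% CO2 before compounds, positive and negative controls or DMSO were added. Incubation continued for 17.5 h, and viability was then quantified by CellTiter-Fluor fluorescence.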
In general terms: qHTS replaces the single test concentration by a dilution series.

For test [2], the target named is Luciferin 4-monooxygenase (Photinus pyralis) (UniProt P08659). As to the kind of experiment: qHTS assay to identify small molecule inhibitors of firefly luciferase (AID 1224835). Further: nearly all actives have a fitted effect of over 25% in size. The procedure, abridged:
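Quantitative HTS format; KM concentrations of both substrates. Purified P. pyralis FLuc activity quantified from luminescence images.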

Test [3] can be described thus: qHTS assay to identify small molecule agonists of the constitutive androstane receptor (CAR) signaling pathway - cell viability counter screen (AID 1224836). Further: nearly all actives have a fitted effect of over 45% in size. In a few lines: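 HepG2 cells stably carrying hCAR and a CYP2B6-2.2kb reporter were plated 4 h, then given compounds at 15 concentrations plus PK11195 (final 0.75 uM). After 23 h at 37 C, viability was read by CellTiter-Fluor fluorescence.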

Test [4] is described as follows: qHTS assay to identify small molecule antagonists of the constitutive androstane receptor (CAR) signaling pathway - cell viability counter screen (AID 1224837). Further: nearly all actives have a fitted effect of over 45% in size. In a few lines: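 To flag cytotoxic false antagonists, HepG2 hCAR/CYP2B6-2.2kb cells were treated 23 hr with 15-concentration compound series and 50 nM CITCO at 37 C/5% CO2; CellTiter-Fluor fluorescence was the measured end point.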

For test [5], the target named is Nuclear receptor subfamily 1 group I member 3 (Homo sapiens) (UniProt Q14994). As to the kind of experiment: qHTS assay to identify small molecule antagonists of the constitutive androstane receptor (CAR) signaling pathway (AID 1224838). Further: nearly all actives have a fitted effect of over 40% in size. The procedure, abridged:
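Human hepatoma HepG2 cells expressing hCAR and a CYP2B6 promoter (2.2 kb) luciferase construct; compound titration (15 points) with 50 nM CITCO final, 24 h at 37 C/5% CO2; luminescence via ONE-Glo after 30 min at room temperature.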

Test [6] has the same target. As to the kind of experiment: qHTS assay to identify small molecule agonists of the constitutive androstane receptor (CAR) signaling pathway (AID 1224839). Further: nearly all actives have a fitted effect of over 15% in size. Further: potency means the concentration at half of the fitted maximal effect. In a few lines:
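HepG2 cells stably expressing hCAR and a CYP2B6-2.2kb luciferase reporter were treated with compounds at 15 concentrations plus 0.75 uM PK11195 (final) for 24 h at 37 C; luminescence was read after ONE-Glo addition.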

Test [7] in a line: qHTS assay to identify small molecule antagonists of the estrogen related receptor signaling pathway with the pleiotropic PPARgamma coactivator (PGC) from Tox21 10K library - cell viability counter screen (AID 1224840; active means well fitted cell-killing curve with a large enough effect in the repeat runs, not every such curve was filed as active; further: nearly all actives have a fitted effect of over 40% in size). The procedure, abridged: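 Seeded PGC/ERR cells (2,000/well, 6 h, 37 C/5% CO2) get compound by pin tool; 17.5 h incubation at 37 C; CellTiter-Fluor added, 30 min, fluorescence measured.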

Test [8] can be described thus: qHTS assay to identify small molecule antagonists of the estrogen related receptor signaling pathway with the pleiotropic PPARgamma coactivator (PGC) from Tox21 10K library (AID 1224841; call rule not given here; further: actives are mostly falling curves and most rising ones were filed inactive; nearly all actives have a fitted effect of over 50% in size). The procedure, abridged:
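Test chemicals dissolved in DMSO were applied to pre-incubated (6 h) PGC/ERR cells at 2,000 cells/well for an 18 h, 37 C treatment; reporter luminescence was then read using One-Glo.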

Test [9] in a line: qHTS assay to identify small molecule agonists of the estrogen related receptor signaling pathway with the pleiotropic PPARgamma coactivator (PGC) from Tox21 10K library (AID 1224842). Further: nearly all actives have a fitted effect of over 15% in size. In a few lines: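 PGC/ERR reporter cells (NTP line) were seeded 2,000 per well, rested 6 h at 37 C/5% CO2, then pin-dosed with compounds in DMSO for 18 h at 37 C; luciferase read by One-Glo luminescence after 30 min at room temperature.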

Test [10] addresses Thyrotropin receptor (Homo sapiens) (UniProt P16473). As to the kind of experiment: qHTS assay to identify small molecule agonists of the thyroid stimulating hormone receptor (TSHR) signaling pathway (AID 1224843; calls by dose curve; further: nearly all actives have a fitted effect of over 45% in size). The procedure, abridged: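 Using 15 concentrations per compound in triplicate, cAMP production was monitored in TSHR-HEK293 cells after 30 min compound incubation at RT; HTRF reagents followed, with fluorescence intensity recorded after 1 h.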

A short description of test [11]: qHTS assay to identify small molecule agonists of the hypoxia (HIF-1) signaling pathway - cell viability counter screen (AID 1224844; calls by dose curve; further: nearly all actives have a fitted effect of over 50% in size). The procedure, abridged: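 HRE-bla ME-180; 0.5% dFBS; cpd 17 h, 37C, 5% CO2; CellTiter-Glo lum., 30 min RT, post-FRET read, same wells.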
Test [12] is described as follows: qHTS assay to identify small molecule agonists of H2AX (AID 1224845; active means well fitted activation curve with a large enough effect in the signal ratio in the repeat runs, not every such curve was filed as active; the % refers to the signal ratio). In a few lines: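 Wild-type CHO-K1 cells plated overnight, then exposed 3 hr at 37C to compounds at 15 concentrations (0.76% DMSO). Lysed, then HTRF anti-pH2AX(S139)-cryptate/anti-H2AX-d2 detection after 24 hr at room temperature; emissions 665 and 620 nm.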
A short description of test [13]: qHTS assay to identify small molecule agonists of the hypoxia (HIF-1) signaling pathway (AID 1224846; active means well fitted activation curve with a large enough effect in the signal ratio in the repeat runs, not every such curve was filed as active; the % refers to the signal ratio). In a few lines:
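Reporter induction in HRE-bla ME-180 cells is taken as agonism: cells sit 5 hrs after plating, receive compounds or DMSO only, incubate 17 hrs at 37C under 5% CO2, and are loaded with CCF4-AM for beta-lactamase FRET measurement.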

Test [14] is described as follows: qHTS assay to identify small molecule agonists of H2AX - cell viability counter screen (AID 1224847; calls by dose curve; further: top concentration of the series differs between compounds; nearly all actives have a fitted effect of over 30% in size). The procedure, abridged: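 Wild-type CHO-K1 cells (10% FBS medium) were plated overnight at 37C, exposed to compounds at 15 concentrations for 3 hr at 37C (0.76% DMSO final), and viability was read as CellTiter-Glo luminescence after 30 min at room temperature.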

A short description of test [15]: qHTS assay to identify small molecule antagonists of the estrogen related receptor (ERR) signaling pathway from Tox21 library (AID 1224848). Further: nearly all actives have a fitted effect of over 50% in size. The procedure, abridged: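 Tox21 10K compounds in DMSO tested for ERR pathway antagonism in NTP's ERR cell line; 18 h, 37 C exposure; ONE-Glo luminescence.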
The nature of test [16]: qHTS assay to identify small molecule agonists of the estrogen related receptor (ERR) signaling pathway from Tox21 library (AID 1224849; calls by dose curve; further: nearly all actives have a fitted effect of over 15% in size). The following applies: ERR reporter cell line, ONE-Glo luciferase, 18 h. In a few lines: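 Tox21 compounds tested for ERR agonism in an NTP reporter cell line: 18 h treatment at 37 C, then ONE-Glo luminescence.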
Test [17] in a line: qHTS RealTime-Glo MT Cell Viability Assay in HepG2 cells - 24 hour (AID 1224867). Further: nearly all actives have a fitted effect of over 50% in size. In a few lines: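 Cell number in HepG2 cultures estimated from NanoLuc luminescence generated by metabolic reduction of a prosubstrate by living cells. The homogeneous, nonlytic format allowed repeated reads at 0, 8, 16, 24, 32 and 40 h of compound exposure.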
A short description of test [18]: qHTS RealTime-Glo MT Cell Viability Assay in HEK293 cells - 32 hour (AID 1224868). In a few lines: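 Homogeneous bioluminescent viability format in HEK293 cells (600 cells/well). Following 5 h at 37 C/5% CO2, 23 nL compound was pintooled; the signal was measured repeatedly during 40 h incubation.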
A short description of test [19]: A CellTox Green Cytotoxicity Assay to monitor cytotoxicity in HEK293 cells - 0 hour (AID 1224869). Further: nearly all actives have a fitted effect of over 50% in size. In a few lines: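 Tox21 screen in HEK293: membrane-impermeant cyanine dye fluoresces on binding dead-cell DNA; compound pinned 5 h post-seeding, plates held at 37 C, signal read repeatedly through 40 h.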
On the % scale 0 is the no-effect control and ±100 the full control effect.

Chain of Nuclear receptor subfamily 1 group I member 3 (Homo sapiens) (Q14994 whole entry, looked up): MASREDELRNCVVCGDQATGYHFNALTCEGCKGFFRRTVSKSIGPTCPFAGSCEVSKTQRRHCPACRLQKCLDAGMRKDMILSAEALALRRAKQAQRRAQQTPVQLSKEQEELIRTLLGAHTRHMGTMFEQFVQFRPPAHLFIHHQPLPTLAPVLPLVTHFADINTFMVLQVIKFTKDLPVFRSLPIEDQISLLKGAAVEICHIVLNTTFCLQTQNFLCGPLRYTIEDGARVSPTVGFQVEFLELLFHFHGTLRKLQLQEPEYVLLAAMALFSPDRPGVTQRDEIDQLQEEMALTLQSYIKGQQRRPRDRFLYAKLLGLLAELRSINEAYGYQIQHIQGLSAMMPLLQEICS
Chain of Thyrotropin receptor (Homo sapiens) (P16473 whole entry, looked up): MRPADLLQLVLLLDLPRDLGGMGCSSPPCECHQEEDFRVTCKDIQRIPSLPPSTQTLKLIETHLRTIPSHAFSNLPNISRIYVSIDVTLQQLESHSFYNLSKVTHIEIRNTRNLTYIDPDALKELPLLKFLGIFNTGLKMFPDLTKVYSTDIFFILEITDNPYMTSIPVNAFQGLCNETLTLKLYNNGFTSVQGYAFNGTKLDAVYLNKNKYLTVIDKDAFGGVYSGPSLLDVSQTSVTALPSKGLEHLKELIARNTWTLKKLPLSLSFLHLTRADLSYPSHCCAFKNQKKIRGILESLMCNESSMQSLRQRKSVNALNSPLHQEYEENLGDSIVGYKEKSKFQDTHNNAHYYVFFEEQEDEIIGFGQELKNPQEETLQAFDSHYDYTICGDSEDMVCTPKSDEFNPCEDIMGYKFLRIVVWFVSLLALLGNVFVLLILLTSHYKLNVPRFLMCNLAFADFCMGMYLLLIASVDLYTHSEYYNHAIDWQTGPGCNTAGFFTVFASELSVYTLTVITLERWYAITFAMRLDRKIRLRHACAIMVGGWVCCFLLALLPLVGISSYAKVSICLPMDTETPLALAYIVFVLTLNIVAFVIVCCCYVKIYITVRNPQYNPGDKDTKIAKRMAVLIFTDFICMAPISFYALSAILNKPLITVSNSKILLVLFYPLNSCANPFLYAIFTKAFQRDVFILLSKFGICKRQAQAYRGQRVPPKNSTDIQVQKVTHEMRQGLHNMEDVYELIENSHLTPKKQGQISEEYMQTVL
Chain of Luciferin 4-monooxygenase (Photinus pyralis) (P08659 whole entry, looked up): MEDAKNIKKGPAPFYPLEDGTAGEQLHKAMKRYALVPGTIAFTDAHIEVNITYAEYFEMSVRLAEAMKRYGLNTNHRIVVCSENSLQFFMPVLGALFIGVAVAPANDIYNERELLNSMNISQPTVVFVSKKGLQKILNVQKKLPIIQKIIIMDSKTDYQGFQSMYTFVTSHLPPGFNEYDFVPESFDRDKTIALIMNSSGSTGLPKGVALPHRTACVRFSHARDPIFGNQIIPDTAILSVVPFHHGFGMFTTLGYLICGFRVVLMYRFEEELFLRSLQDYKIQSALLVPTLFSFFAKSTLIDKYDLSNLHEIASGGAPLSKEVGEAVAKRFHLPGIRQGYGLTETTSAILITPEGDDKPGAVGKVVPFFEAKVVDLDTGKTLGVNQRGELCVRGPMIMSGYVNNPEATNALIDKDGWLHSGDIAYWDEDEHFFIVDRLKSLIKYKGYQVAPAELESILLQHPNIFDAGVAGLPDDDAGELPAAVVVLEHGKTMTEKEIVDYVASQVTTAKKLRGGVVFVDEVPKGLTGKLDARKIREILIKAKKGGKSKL

As to `CCCCC(CC)COC(=O)/C=C\C(=O)OCC(CC)CCCC` (configuration not stated), the Potency entry in [1], in [2], in test [3], in test [4], in test [5] and in test [7] was “inactive” throughout. Also, the Potency entry in test [8], in test [9], in test [10], in test [11], in [12] and in test [14] was “inactive” each time. The Potency entry in test [15], in [17] and in test [18] was “inactive” throughout. Moreover, the Potency in test [6] is 61.1 µM (active). In addition, the molecule was called inactive in [13]. Also, the activity change, positive = activation in test [16] (at 92.4 µM (top of the series)) is -6.56% and 3.66%.
Turning to `CCCCOCCO`, the Potency entry in test [1], in test [2], in test [3], in test [4], in test [5] and in [6] was “inactive” throughout. The Potency entry in [7], in test [8], in test [9], in [10], in [11] and in test [12] was “inactive” each time. The Potency entry in test [14], in test [15], in test [17] and in test [18] was “inactive” throughout. In addition, the result in test [13] was inactive. Further, in test [16] (at 92.4 µM (top of the series)), the activity change, positive = activation was 5.31% and -0.958%.
`C=C(C#N)C(=O)OCC`: the Potency entry in test [1], in test [2], in test [3], in test [4], in test [5] and in [6] was “inactive” in each case. Besides, the Potency result in [7], in test [8], in [9], in [10], in test [11] and in test [12] was “inactive” each time. For the same molecule, the Potency entry in test [14], in test [15], in test [17], in test [18] and in test [19] was “inactive” in each case. In addition, the result in [13] was inactive. In addition, the activity change, positive = activation in test [16] (at 92.4 µM (top of the series)) was 7.93% and 0.135%.
As for `OC1CCCC1`, the Potency entry in test [1], in test [2], in test [3], in [4], in test [5] and in test [6] was “inactive” each time. Besides, the Potency entry in test [7], in test [8], in test [9], in test [10], in test [11] and in [12] was “inactive” throughout. Besides, the Potency result in test [14], in test [15], in test [17], in [18] and in test [19] was “inactive” in each case. For the same molecule, the molecule was called inactive in test [13].
As to `NCCNCCNCCNCCN`, the Potency entry in test [1], in [2], in [3], in [4], in test [5] and in test [6] was “inactive” each time. Further, the Potency result in test [7], in test [8], in [9], in test [10], in test [11] and in test [12] was “inactive” throughout. The Potency entry in test [14], in test [15], in test [17], in test [18] and in test [19] was “inactive” throughout. Also, the result in [13] was inactive. Besides, the activity change, positive = activation in test [16] (at 8.39 µM (top of the series)) was 3.41%; in test [16] (at 92.4 µM (top of the series)), 2.98%.
`C=CC(=O)OCCCCCCCC(C)C`: the Potency result in test [1], in test [2], in test [3], in test [4], in [5] and in test [6] was “inactive” each time. In addition, the Potency result in test [7], in [10], in test [11], in test [12], in [14] and in test [17] was “inactive” in each case. In [18], the Potency entry was “inactive”. In [13], the molecule was classed as inactive.
